Measured values: PubChem BioAssay (NCATS)
Records with an inconclusive call do not appear. Active and inactive are the calls of the source. The call rests on the fitted dose curve; in most records, active means well fitted curve in the direction sought with a large enough effect; inconclusive means small, poorly fitted or top-dose-only effect, or another doubt; inactive means no such curve, though single readings can be large; an effect the other way counts as inactive or inconclusive.

Experiments:
[1] = test system: HEK293; experiment: Cytotoxic Profiling of Annotated Libraries Using Quantitative High-Throughput Screening (AID 1296008); settings: Five cell lines viability, CellTiter-Glo ATP luminescence, 48-72 h; max response: stronger effect = lower value; further: nearly all actives have a fitted effect of over 60% in size
Method in brief: (§1)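 Compounds were pin-transferred onto cells and incubated 48 or 72 hr at 37 degree Celsius, 95% humidity. CellTiter-Glo was added, plates sat 10 min at room temperature, then ATP-coupled luminescence was imaged as the viability read-out.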

[2] = test system: HaCat; experiment: as above; settings: Five cell lines viability, CellTiter-Glo ATP luminescence, 48-72 h; max response: stronger effect = lower value
Method in brief: as §1

[3] = test system: KB-3-1; experiment: as above; settings: Five cell lines viability, CellTiter-Glo ATP luminescence, 48-72 h; max response: stronger effect = lower value
Method in brief: as §1

[4] = test system: NIH3T3; experiment: as above; settings: Five cell lines viability, CellTiter-Glo ATP luminescence, 48-72 h; max response: stronger effect = lower value
Method in brief: as §1

[5] = test system: C33A; experiment: Primary qHTS to identify gynecologic anti-cancer compounds using libraries of approved drugs and bioactive compounds (AID 1345084); settings: Gynecologic cancer cell panel viability, ATPlite luminescence, 48 h; series mostly up to 57.5 µM; further: nearly all actives have a fitted effect of over 55% in size
Method in brief: (§2)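 Cells, 1,000 per well, were allowed to settle for 16 h at 37 C before compound addition. Five concentrations were tested for 48 h, and viability was read by ATPlite luminescence after 15 min at room temperature.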

[6] = test system: CASKI; experiment: as above; settings: Gynecologic cancer cell panel viability, ATPlite luminescence, 48 h; series mostly up to 57.5 µM
Method in brief: as §2

[7] = test system: Es-2; experiment: as above; settings: Gynecologic cancer cell panel viability, ATPlite luminescence, 48 h; series mostly up to 57.5 µM
Method in brief: as §2

[8] = test system: HeLa; experiment: as above; settings: Gynecologic cancer cell panel viability, ATPlite luminescence, 48 h; series mostly up to 57.5 µM
Method in brief: as §2

[9] = test system: Hek293T; experiment: as above; settings: Gynecologic cancer cell panel viability, ATPlite luminescence, 48 h, control line for the selectivity index; series mostly up to 57.5 µM
Method in brief: as §2

[10] = test system: JEG-3; experiment: as above; settings: Gynecologic cancer cell panel viability, ATPlite luminescence, 48 h; series mostly up to 57.5 µM
Method in brief: as §2

[11] = test system: CAOV3; experiment: as above; settings: Gynecologic cancer cell panel viability, ATPlite luminescence, 48 h; series mostly up to 57.5 µM
Method in brief: as §2
On the % scale 0 is the no-effect control and ±100 the full control effect; potency means the concentration at half of the fitted maximal effect.

C[C@@H]1O[C@@H](O[C@H]2[C@H](O)[C@@H](O)[C@H](OC[C@H]3O[C@@H](OC(=O)[C@]45CCC(C)(C)C[C@H]4C4=CCC6[C@@]7(C)CC[C@H](O[C@@H]8OC[C@H](O)[C@H](O[C@@H]9O[C@H](CO)[C@@H](O)[C@H](O)[C@H]9O)[C@H]8O)[C@@](C)(CO)C7CC[C@@]6(C)[C@]4(C)CC5)[C@H](O)[C@@H](O)[C@@H]3O)O[C@@H]2CO)[C@H](O)[C@H](O)[C@H]1O (stereo not given in full)
inactive: max response [1] -14.9% | max response [2] -0.978% | max response [3] 8.88% | max response [4] -6.93% | activity change, negative = cytotoxicity [5] 0.512% [at 6.55 µM] | activity change, negative = cytotoxicity [6] -0.125% [at 6.55 µM] | activity change, negative = cytotoxicity [7] -1.94% [at 6.55 µM] | activity change, negative = cytotoxicity [8] 8.6% [at 6.55 µM] | activity change, negative = cytotoxicity [9] -5.57% [at 6.55 µM] | activity change, negative = cytotoxicity [10] 16.9% [at 6.55 µM]

CC1=C(COC2OC(CO)C(O)C(O)C2O)C(C(CO)C(=O)O)CC1 (stereo not given)
inactive: max response [1] -0.67% | max response [2] -4.43% | max response [3] 9.18% | max response [4] -0.514% | Potency [5] | Potency [6] | Potency [7] | Potency [8] | Potency [9] | Potency [10]

O=C(CN1C(=O)C2(CCCC2)NCC1c1cc(F)cc(F)c1)Nc1ccc2c(c1)CC1(C2)C(=O)Nc2ncccc21 (stereo not given)
inactive: max response [1] -6.98% | max response [2] 1.71% | outcome [3] | max response [4] -0.622% | Potency [5] | Potency [6] | Potency [7] | Potency [8] | Potency [9] | Potency [10]

CC(O)(CC(=O)O)CC(=O)OCc1ccc(O[C@@H]2O[C@H](CO)[C@@H](O)[C@H](O)[C@H]2O)cc1 (stereo not given in full)
inactive: max response [1] -1.35% | max response [2] 1.6% | outcome [3] | max response [4] -5.49% | Potency [5] | Potency [6] | Potency [7] | Potency [8] | Potency [9] | Potency [10]

Cc1c(CN2CCN(C(=O)C(C)O)CC2)sc2c(N3CCOCC3)nc(-c3cnc(N)nc3)nc12 (stereo not given)
active: Potency [1] 651 nM | Potency [2] 2310 nM | Potency [3] 580 nM | Potency [4] 1300 nM | Potency [5] 2000 nM | Potency [11] 1410 nM | Potency [6] 1260 nM | Potency [9] 891 nM

COc1cc(NC(=O)Nc2cccc(CNC(=O)O[C@H]3CCOC3)c2)ccc1-c1cnco1
inactive: max response [2] -5.46% | Potency [5] | Potency [11] | Potency [10]
active: Potency [1] 2310 nM | Potency [3] 4110 nM | Potency [4] 3660 nM

COc1c2c(c(C)c3c1C(=O)OC3)OC1(C)CC(O)C(C(C)(C)O)C(C)(CCC(=O)O)C1C2 (stereo not given)
inactive: max response [1] -5.2% | max response [2] -1.29% | outcome [3] | max response [4] 0.542% | Potency [5] | Potency [11] | Potency [6] | Potency [7] | Potency [9] | Potency [10]
